# Measured values taken from PubChem BioAssay (Tox21).
# Results filed as inconclusive are left out. Entries that show only a call come without a potency. Active and inactive are the calls of the source. Calls follow the shape of the full dose curve.
# Test: qHTS assay for small molecule disruptors of the mitochondrial membrane potential - cell viability (AID 720634); also: nearly all actives have a fitted effect of over 20% in size
# Conditions: HepG2 viability, ATP luminescence (CellTiter-Glo), 1 h; series mostly up to 83.2 µM
# Procedure, shortened: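 Same-well counter-screen: following the MMP dye addition, CellTiter-Glo was added to 1 hr compound-treated HepG2 cells and luminescence read after 30 min at room temperature.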
# Potency is read from the fitted curve at half-maximal effect.
row,SMILES,Potency
1,CCCCC(CC)COC(=O)C(C#N)=C(c1ccccc1)c1ccccc1 (stereo not given),15.4 µM (active)
2,O=C(Oc1ccccc1)c1ccccc1,inactive
3,CC1CCC(C(C)C)C(O)C1 (stereo not given),inactive
4,CCCCCCCCCCCCOCCO,inactive
5,O=C(O)[C@H](O)[C@@H](O)[C@H](O)[C@H](O)CO,inactive
6,CCCSc1ccc2nc(NC(=O)OC)[nH]c2c1,inactive
7,O=C(O)CCCC[C@@H]1SC[C@@H]2NC(=O)N[C@@H]21,inactive
8,CCc1ccc(CCOc2ccc(CC3SC(=O)NC3=O)cc2)nc1 (stereo not given),inactive
9,COc1ccc2cc([C@H](C)C(=O)O)ccc2c1,inactive
10,COCCCOc1ccnc(CS(=O)c2nc3ccccc3[nH]2)c1C (stereo not given),inactive
11,O=C(O)c1cc(C(=O)O)cc(S(=O)(=O)O)c1,inactive
12,Cc1ccc2oc(=O)ccc2c1,inactive
13,Cc1occc(=O)c1O,inactive
14,CCN(CC)c1ccc(C(=O)c2ccccc2C(=O)O)c(O)c1,inactive
15,CC(c1cc2ccccc2s1)N(O)C(N)=O (stereo not given),27.3 µM (active)
16,CC(C)c1ccc(S(=O)(=O)O)cc1,inactive
17,O=C(O)c1ccccc1C(c1ccc(O)cc1)c1ccc(O)cc1,inactive
18,OCc1cccnc1,inactive
19,COS(C)(=O)=O,inactive
20,CCCCCC/C(C=O)=C\c1ccccc1,inactive
21,CCCCCC1=CCCC1=O,inactive
22,CCCCCOC(C)=O,inactive
23,C#C[C@]1(O)CC[C@H]2[C@@H]3CCC4=CC(=O)CC[C@@H]4[C@H]3CC[C@@]21C,inactive
24,CCCCC(CC)COC(=O)CCCCC(=O)OCC(CC)CCCC (stereo not given),inactive
25,COc1ccc(NC(C)=O)cc1N,inactive
